# Screening data (PubChem)
# JMJD2A Tudor inh = qHTS Assay for Inhibitors of JMJD2A-Tudor Domain | AlphaScreen JMJD2A-Tudor / H3K4me3 peptide binding | Potency, µM (series often up to 114 µM), for inactives: at the top dose activity change, negative = inhibition, hits mostly inhibitors | hit rate 4.4% among 390,000 | AID 504339, 2011; also: % is scaled to controls: 0 for no effect and ±100 for the full control effect; nearly all actives have a fitted effect of over 50% in size
# Target sequence (O75164 whole entry, looked up, the tested form may be a part): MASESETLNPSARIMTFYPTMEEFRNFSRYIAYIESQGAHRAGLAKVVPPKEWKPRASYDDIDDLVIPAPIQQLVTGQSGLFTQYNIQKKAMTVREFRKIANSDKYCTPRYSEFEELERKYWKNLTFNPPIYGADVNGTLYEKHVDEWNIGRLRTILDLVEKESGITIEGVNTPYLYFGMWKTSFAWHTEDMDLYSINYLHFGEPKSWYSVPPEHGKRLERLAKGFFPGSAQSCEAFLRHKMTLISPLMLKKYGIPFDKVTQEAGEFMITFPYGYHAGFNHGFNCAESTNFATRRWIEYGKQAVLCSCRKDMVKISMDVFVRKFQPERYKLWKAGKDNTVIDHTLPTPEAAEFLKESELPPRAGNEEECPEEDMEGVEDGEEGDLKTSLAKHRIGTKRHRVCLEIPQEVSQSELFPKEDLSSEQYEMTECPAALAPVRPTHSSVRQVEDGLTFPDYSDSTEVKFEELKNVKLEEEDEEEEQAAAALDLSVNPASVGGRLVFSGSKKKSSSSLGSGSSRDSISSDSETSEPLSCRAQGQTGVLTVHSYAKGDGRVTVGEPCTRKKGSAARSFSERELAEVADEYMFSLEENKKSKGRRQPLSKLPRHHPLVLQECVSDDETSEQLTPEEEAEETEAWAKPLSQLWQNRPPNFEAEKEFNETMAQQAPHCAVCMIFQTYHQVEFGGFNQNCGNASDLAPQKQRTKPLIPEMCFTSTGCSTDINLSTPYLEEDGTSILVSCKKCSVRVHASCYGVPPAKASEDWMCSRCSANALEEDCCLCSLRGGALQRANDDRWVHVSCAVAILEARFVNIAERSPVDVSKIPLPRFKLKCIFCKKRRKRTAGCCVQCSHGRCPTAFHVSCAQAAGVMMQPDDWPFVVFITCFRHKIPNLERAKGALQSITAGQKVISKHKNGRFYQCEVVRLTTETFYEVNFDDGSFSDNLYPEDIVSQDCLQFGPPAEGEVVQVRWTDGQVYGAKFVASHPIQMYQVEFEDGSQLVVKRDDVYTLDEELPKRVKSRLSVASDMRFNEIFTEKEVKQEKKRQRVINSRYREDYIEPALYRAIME
# BAZ2B block = qHTS Assay for Inhibitors of BAZ2B; AID 504333, 2011; AlphaScreen BAZ2B-H3K14Ac peptide displacement; Potency, µM (top dose mostly 114 µM), without a hit: at the top dose activity change, negative = inhibition, actives largely listed as inhibitors; hit rate 4.4% among 360,000; also: % is scaled to controls: 0 for no effect and ±100 for the full control effect; nearly all actives have a fitted effect of over 60% in size
#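 Complex of BAZ2B and biotin-H3K14Ac (50 nM apiece) forms over 30 min at RT, then faces library compounds up to 110 uM for another 30 min; AlphaScreen beads added, 20 min dark incubation, luminescence read.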
# HP1b chromo inh = HTS for Inhibitors of HP1-beta Chromodomain Interactions with Methylated Histone Tails; Potency, µM (highest dose often 114 µM), inactives show at the highest dose activity change, negative = inhibition, usual class: inhibitors; hit rate 0.56% among 390,000; AID 540317, 2011; AlphaScreen HP1-beta / biotin-H3K9me3 peptide binding; Chromobox protein homolog 1 (Homo sapiens), P83916; also: nearly all actives have a fitted effect of over 70% in size
#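 Compound inhibition of the preformed complex between 50 nM HP1-beta and 50 nM biotinylated H3K9me3 peptide was read by AlphaScreen. Buffer was PBS pH 7.4 with 0.01% Tween-20. Incubations ran 30 min at room temperature, with 10 ug/mL donor/acceptor beads.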
# Sfp PPTase inh = qHTS Assay for Inhibitors of Bacillus subtilis Sfp phosphopantetheinyl transferase (PPTase); Biochemical Sfp PPTase activity, qHTS; Potency, µM, inactives show largest response in the series, negative = inhibition, usual class: inhibitors; AID 1490, 2009; 4'-phosphopantetheinyl transferase ffp (Bacillus subtilis), Q9F4F7; hit rate 3.5% among 310,000;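 also: the enzyme is Sfp with the accession as filed and its product quenches rhodamine fluorescence; 0% = enzyme reaction without inhibitor and -100% = no enzyme wells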
#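 Sfp 15 nM + cpd, 15 min RT; start w/ rhodamine-CoA 5 uM, BHQ-2-YbbR 12.5 uM (final); 50 mM Hepes pH 7.6, 10 mM MgCl2, 0.01% NP-40, 0.01% BSA; read 525/598 nm at 0 and 30 min.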
# ALOX12 inh = Primary qHTS assay for inhibitors of human arachidonate 12S-lipoxygenase (ALOX12): Round 2; Polyunsaturated fatty acid lipoxygenase ALOX12 (Homo sapiens), P18054; purified 12hLO, xylenol orange hydroperoxide absorbance; Potency, µM (top dose mostly 108 µM), inactives show at the highest dose activity change, negative = inhibition, actives largely listed as inhibitors; hit rate 1.1% among 580,000; AID 1671190, 2021; also: % is scaled to controls: 0 for no effect and ±100 for the full control effect
#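 Hydroperoxide product was detected by ferrous iron/xylenol orange as the 573 to 405 nm absorbance ratio. Arachidonic acid at 40 uM (final) was turned over for 30 min at room temperature by 150 nM human 12hLO, pH 7.0 Hepes buffer, after 15 min compound preincubation.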
# G9a inh = qHTS Assay for Inhibitors of Histone Lysine Methyltransferase G9a | Histone-lysine N-methyltransferase EHMT2 (Homo sapiens), Q96KQ7 | G9a H3K9 monomethylation, AlphaScreen, 2 h | Potency, µM (top dose mostly 102 µM), for inactives: at the highest dose activity, negative = inhibition, usual class: inhibitors | hit rate 8.8% among 350,000 | AID 504332, 2011; also: % is scaled to controls: 0 for no effect and ±100 for the full control effect; nearly all actives have a fitted effect of over 75% in size
#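 Chemiluminescent proximity detection of H3K9 monomethylation, read after 10 min bead incubation in the dark. Reaction: 20 nM G9a, 500 nM biotin-H3K9 peptide, 20 uM SAM cofactor, 2 h, room temperature, following 15 min enzyme-compound preincubation.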
# Numbers without * were called inactive; ? = inconclusive; nt = not tested or not shown; [ ] = another dose, or the depositor's remark. A selection: hits, their analogues and other compounds. The true share with any hit is near 8.7%. Calls follow the shape of the dose curve; as a rule, active = well fitted curve in the direction sought with a large enough effect; inconclusive = small, poorly fitted or top-dose-only effect, or another doubt; inactive = no such curve, though single readings can be large; an effect the other way counts as inactive or inconclusive. Potency is read from the fitted curve at half-maximal effect.
SMILES,JMJD2A Tudor inh,BAZ2B block,HP1b chromo inh,Sfp PPTase inh,ALOX12 inh,G9a inh
c1ccc(N2CCN(CCCOc3ccc4c(c3)OCO4)CC2)cc1,nt,nt,nt,-15.7%,-10.2%,20µM*
Cc1cc(C)nc(/N=C2\NC(=O)CC(C(=O)O)N2c2ccc(C)c(C)c2)n1 (configuration not stated),12.6µM*,-10.0%,-2.5%,4.9%,-9.6%,-38.0%
COC(=O)CNc1n[nH]c(=S)[nH]c1=O,-13.0%[11.4 µM],-27.5%,36.2%,50.1µM*,?,?
COc1cc(CN2C[C@@H]3C(=O)N(CCCN4CCCC4=O)C(=O)[C@@H]3C2)cc(OC)c1,nt,nt,nt,nt,69.1%,nt
CCCn1c(C)cc(/C=C(\C#N)C(=O)O)c1C,-23.7%,1.6%,10.9%,22.3%,-26.9%,-26.7%
S=c1[nH]cnc2sc(-c3ccccc3)cc12,-21.4%,-3.9%,16.4%,12.9%,0.0%,35.5µM*
CC(C)(C)S(=O)(=O)/C(C#N)=N/Nc1ccc(S(N)(=O)=O)cc1,89.1µM*,-23.1%,26.6%,8.2%,-0.8%,-23.8%
CC(CCc1ccc(O)cc1)NCc1ccc(Br)cc1 (configuration not stated),-6.2%,7.1%,33.3%,16.0%,12.6µM*,nt
O=C(O)CCNS(=O)(=O)c1cccc(C(F)(F)F)c1,nt,nt,nt,nt,-24.7%,nt
Cc1ccc(-c2csc3n[nH]c(=S)n23)cc1,1.12µM*,28.2µM*,?,12.6µM*,?,1.41µM*
CCOc1ccc(S(=O)(=O)N2CCSC2c2ccc(OC)c(Br)c2)cc1 (configuration not stated),nt,nt,nt,nt,-24.5%,nt
COC1=C(N)C(=O)c2nc(-c3nc(C(=O)O)c(C)c(-c4ccc(OC)c(OC)c4O)c3N)ccc2C1=O,89.1µM*,1.6%,-22.7%,3.55µM*,nt,?
Cc1ccccc1-n1c(Cc2cccs2)n[nH]c1=S,8.91µM*,-5.1%[57.1 µM],1.0%,?,?,?
CC(=O)N/N=C/c1cc(Cl)ccc1OCCCOc1cc(C)ccc1C(C)C,nt,nt,nt,nt,2.8%,nt
COc1ccc(-n2cc(-c3ccc(Br)cc3)[nH]c2=S)cc1,-11.4%,?,25.6%,-1.4%,0.0%,-20.5%
NS(=O)(=O)c1ccc(-c2ccc(/C=C3\SC(=S)N(C4CCS(=O)(=O)C4)C3=O)o2)cc1 (configuration not stated),-20.0%,-27.7%,11.6%,?,-25.6%,?
C=CCNc1nc(N)c(C(=O)c2ccccc2)s1,nt,nt,nt,nt,-16.2%,nt
CCc1ccc(Nc2nnc(SC(C)C#N)s2)cc1 (configuration not stated),nt,nt,nt,nt,16.5%,nt
COc1ccc(-n2nc(C(=O)NCC(=O)Nc3ccccn3)c3ccccc3c2=O)cc1Cl,31.6µM*,?,83.2%,?,?,3.4%[0.0925 µM]
O=C(/C=C/c1ccccc1)n1cnnc1SC/C=C/c1ccccc1,19.9%,8.6%,46.8%,?,-9.5%,20µM*
CCCCCCC1(C)NC(=O)N(C(C)C(=O)Nc2ccc(N3CCOCC3)cc2)C1=O (configuration not stated),-26.0%,7.2%,22.2%,nt,-13.3%,17.3%[12.7 µM]
O=C(c1ccccc1)N1CCC2(Cc3ccccc3NC2=O)C1 (configuration not stated),nt,nt,nt,nt,44.8%[176 µM],nt
COC(=O)CN1C(=O)[C@@H]2C[C@@H](O)CN2C2(CN(C3CCN(C)CC3)C2)C1=O,nt,nt,nt,nt,35.5%[176 µM],nt
CCc1cc(C(c2ccc(OC)c(OC)c2)N2CCOCC2)c(NC(=O)c2ccccc2)s1 (configuration not stated),50.1µM*,35.5µM*,?,4.6%,-33.7%,31.6µM*
CCOc1ccc(NS(=O)(=O)c2ccc(C(=O)N(C)Cc3cccc(OC)c3OC)cc2)cc1,89.1µM*,-27.0%,-5.9%,5.2%,?,18.4%
SMILES,JMJD2A Tudor inh,BAZ2B block,HP1b chromo inh,Sfp PPTase inh,ALOX12 inh,G9a inh
COC(=O)C1=CN(c2cccc(C)c2)C=C(C(=O)OC)C1c1cc(OC)c(O)c([N+](=O)[O-])c1,44.7µM*,28.2µM*,?,-17.4%,?,12.6µM*
OC(c1ccco1)c1nc(-c2cccs2)cs1 (configuration not stated),nt,nt,nt,nt,17.8µM*,nt
Cc1ccc([N+](=O)[O-])cc1-c1ccc(/C=N/NC(=O)CN2CCOCC2)o1,?,-33.3%,32.5%,2.9%,-0.5%,?
Cc1cc(C)n(CC(=O)N2C[C@@H](COc3ccccc3)[C@H](C(N)=O)C2)n1,nt,nt,nt,nt,35.7%,nt
COc1ccc(CCNC(=S)N2CCN(S(=O)(=O)c3ccc(C)cc3)CC2)cc1,2.7%,10.4%,5.5%,nt,-1.0%,50.1µM*
Cc1cccc(C2CCCN(C(=O)c3cn(CCc4ccccc4)nn3)C2)c1 (configuration not stated),nt,nt,nt,nt,-1.9%,nt
C=CCc1cc(Cl)ccc1OCCOCCN(C)C,3.55µM*,50.1µM*,?,-22.6%,?,7.94µM*
COc1ccc(CNC(=O)C[C@H]2C[C@H](C(=O)N3CCCCC3)[C@@]3(C)c4[nH]c5ccc(Cl)cc5c4CCN3C2=O)cc1OC,56.2µM*,nt,-7.5%,nt,?,nt
Cc1nn(C(C)(C)C)c(OC(=O)C(C)(C)C)c1Sc1ccccc1,25.6%,78.6%,69.7%,nt,-27.7%,65.5%[59 µM]
Cc1ccc(-c2nc(CNc3ccc(Br)cc3)no2)cc1,nt,nt,nt,nt,9.3%,nt
CCc1noc(C)c1C(=O)N1CCN(S(=O)(=O)c2ccc(C(C)=O)cc2)CC1,-10.3%,11.2%,12.2%,nt,?,39.8µM*
COc1ccc(-n2c(CCC(=O)O)ccc2-c2ccccc2)cc1,-19.6%,?,14.2%,-24.3%,-6.2%,50.1µM*
CCn1cc(CN2CCC(N3CC(OCCOC)C34CCCCC4)CC2)cn1 (configuration not stated),nt,nt,nt,nt,36.7%,nt
Cc1cccc(OCCCCn2c(C3CC(=O)N(c4ccccc4Cl)C3)nc3ccccc32)c1 (configuration not stated),-34.9%,50.1µM*,2.7%,nt,-14.0%,12.6µM*
CC(=O)N1N=C(c2cccc([N+](=O)[O-])c2)OC1c1ccc(Br)cc1 (configuration not stated),?,?,-10.9%,12.9%,15.0%,44.7µM*
